Data on 23 molecules can be found in article PMC4336329 (PLoS ONE, 2015).

The whole screen tested about 310,000 compounds, of which about 14,000 (4.5%) showed an effect of 50% or more. Effects have a minus sign here. Shown is part of a subset that was picked to be rich in strong results.
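Also: peak tail current of the secondary pulse compared with the same well before compound.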

In this experiment the target is human ether-à-go-go-related gene (hERG) potassium channel (human, UniProt Q12809). Description: primary screen, population patch clamp on CHO cells stably expressing hERG; higher = less effect of the substance.
human ether-à-go-go-related gene (hERG) potassium channel, sequence (Q12809 whole entry, looked up): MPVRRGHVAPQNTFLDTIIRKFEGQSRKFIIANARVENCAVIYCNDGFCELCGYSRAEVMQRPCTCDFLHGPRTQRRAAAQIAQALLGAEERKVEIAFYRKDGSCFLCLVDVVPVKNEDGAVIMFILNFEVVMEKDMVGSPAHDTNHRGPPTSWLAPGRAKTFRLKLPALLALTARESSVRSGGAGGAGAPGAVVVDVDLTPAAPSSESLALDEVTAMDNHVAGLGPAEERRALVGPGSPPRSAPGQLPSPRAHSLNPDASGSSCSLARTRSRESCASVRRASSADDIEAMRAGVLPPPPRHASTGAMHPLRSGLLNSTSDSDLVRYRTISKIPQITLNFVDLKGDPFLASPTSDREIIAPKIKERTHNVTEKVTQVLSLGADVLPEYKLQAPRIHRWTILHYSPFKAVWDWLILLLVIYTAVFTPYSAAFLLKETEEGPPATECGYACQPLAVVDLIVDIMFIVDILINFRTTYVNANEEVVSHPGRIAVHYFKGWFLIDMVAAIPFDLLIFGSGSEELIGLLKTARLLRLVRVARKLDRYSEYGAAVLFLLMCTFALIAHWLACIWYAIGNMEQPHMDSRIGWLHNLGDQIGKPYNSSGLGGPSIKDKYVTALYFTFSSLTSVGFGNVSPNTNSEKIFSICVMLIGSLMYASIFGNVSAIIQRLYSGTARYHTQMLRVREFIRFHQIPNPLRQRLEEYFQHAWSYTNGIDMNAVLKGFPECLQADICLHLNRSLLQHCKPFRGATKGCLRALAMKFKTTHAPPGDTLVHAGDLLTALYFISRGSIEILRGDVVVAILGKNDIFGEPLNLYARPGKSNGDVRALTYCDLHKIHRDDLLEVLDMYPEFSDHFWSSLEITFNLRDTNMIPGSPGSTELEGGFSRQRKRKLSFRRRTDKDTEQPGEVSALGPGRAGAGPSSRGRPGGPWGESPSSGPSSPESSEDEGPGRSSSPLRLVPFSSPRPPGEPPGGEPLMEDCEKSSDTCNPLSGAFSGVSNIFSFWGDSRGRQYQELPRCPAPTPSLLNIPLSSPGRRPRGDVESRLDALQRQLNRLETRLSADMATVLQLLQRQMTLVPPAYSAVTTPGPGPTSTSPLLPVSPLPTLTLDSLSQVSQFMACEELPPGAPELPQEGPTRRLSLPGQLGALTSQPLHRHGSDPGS
On to `Cc1ccc(CNC(=O)CCC2CCCN(Cc3cc4ccccc4o3)C2)o1` (centres unmarked), for which the “hERG current change (%, negative = inhibition) at 10uM” value was -69.2%.
The value for `COc1ccc(-n2ncc3c2CC(C)(C)CC3NC(=O)c2oc(C)cc2C)cc1` (centres unmarked) was 15.2%; that for `CCn1c(SCC(=O)N2CCCc3ccccc32)nc2c(c1=O)SC(C)C2` (centres unmarked) was -24.7%.
For `O=C(NC1CCN(Cc2ccc(Cl)c(Cl)c2)CC1)c1ccccc1` the value was -18.3%.
For `COC(=O)Cc1ccc(NC(=S)NCc2ccc(OC)cc2)cc1` the value was -18.2%; for `COc1ccccc1NC(=O)C(=O)NCC(c1ccco1)N1CCc2ccccc21` (centres unmarked), -1.64%.
Turning to `CC(=O)N1CCc2c(sc(NC(=O)CS(=O)(=O)c3ccc(F)cc3)c2C(N)=O)C1`, the “hERG current change (%, negative = inhibition) at 10uM” value is reported as 15.7%.
For `COc1ccccc1C(=O)NCC(=O)Nc1cccnc1` the value was 20.5%; for `COc1cccc(-c2nn3c(-c4ccccn4)nnc3s2)c1`, -28%; for `COc1cccc(C2CCCCN2Cc2nc(-c3ccc(C)o3)oc2C)c1` (centres unmarked), -12.5%.
For `Cn1c(-c2ccc(Cl)cc2)cnc1NCc1cc2c(cc1[N+](=O)[O-])OCO2.O=C(O)C(=O)O` the value was -62.6%; for `Cc1ccc(OCCn2c(NC(=O)c3ccco3)nc3ccccc32)cc1`, -5.24%.
The value for `Cc1ccc2c(c1)C1CN(C)CCC1N2C(=O)Nc1cccc(C(F)(F)F)c1` (centres unmarked) was -52.4%; that for `COC(=O)Cc1ccc(NC(=S)NCc2ccccc2)cc1` was 0.941%.
For `O=C(NCc1ccccc1F)C1CCCN(C(=O)Nc2ccccc2)C1` (centres unmarked), the “hERG current change (%, negative = inhibition) at 10uM” value is 3.18%.
On to `CCN=C(NCC)SC1CC(=O)N(c2ccc(OC)cc2)C1=O` (centres unmarked), for which the “hERG current change (%, negative = inhibition) at 10uM” value was determined as 0.718%.
The value for `O=C(CNC(=O)c1cccs1)c1ccc(Br)cc1` was 12.2%; that for `COc1cc(CN2CCN(Cc3ccc(C(F)(F)F)cc3)CC2)cc(OC)c1OC.O=C(O)C(=O)O` was -54.1%.
Consider `O=S(=O)(c1ccccc1C(F)(F)F)N1CCC(n2cnc3ccccc32)CC1`, for which the “hERG current change (%, negative = inhibition) at 10uM” value is on record as -60.5%.
For `CC(=O)c1ccc(NC(=O)CCc2nnc3ccc(NCc4ccco4)nn23)cc1`, the “hERG current change (%, negative = inhibition) at 10uM” value stood at 9.4%.
Take `CCOc1ccc2nc(SCC(=O)NCc3ccco3)sc2c1`: the “hERG current change (%, negative = inhibition) at 10uM” value is recorded as -29.8%.
For `CCC(CO)N=CC1=C(O)CC(c2ccccc2)CC1=O` (centres unmarked) the value was 17.1%.
`COc1ccc(C(=O)C2CCCN(C3CSCCSC3)C2)c(OC)c1` (centres unmarked): the “hERG current change (%, negative = inhibition) at 10uM” value was -43.6%.
